For 58 sequences, binding signal results are on record in paper PMC7819943, “Rice protein-binding microarrays: a tool to detect cis-acting elements near promoter regions in rice”.

Over roughly 35,000 sequences, “fluorescence intensity (a.u.)” has its median near 10,000; the highest 2% begin near 52,000. The entries come from a sample that favours the highest values as a whole.

In the assay the target is T1, OsWOX13 (Oryza sativa, UniProt Q5QMM3 1-267).
T1 sequence: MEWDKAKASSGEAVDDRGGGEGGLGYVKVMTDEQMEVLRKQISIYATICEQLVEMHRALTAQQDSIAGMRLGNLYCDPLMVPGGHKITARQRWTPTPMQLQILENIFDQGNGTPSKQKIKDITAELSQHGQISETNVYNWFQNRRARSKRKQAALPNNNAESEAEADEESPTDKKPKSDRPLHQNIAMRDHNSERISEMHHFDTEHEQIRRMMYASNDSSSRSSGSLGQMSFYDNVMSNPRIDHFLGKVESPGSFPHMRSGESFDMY
In words: protein-binding microarray (RPBM); PBS, 2% BSA, 51.3 ng/ul salmon testes DNA, 50 uM zinc acetate, 200 nM TF, 25 C, 1 h; high values mean tight binding. The note with it: protein: recombinant; tags: N-terminal polyhistidine and DsRed monomer fusion (pET32a); label: CyDye5-dUTP incorporated in the synthesized complementary strand; 3' TTTTT single-stranded linker to array surface; dsDNA, one strand shown. The method in brief:
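The binding signal is fluorescence intensity per array feature (arbitrary units). Readings came from an Axon 4000B scanner after a washed, 2% BSA-blocked, double-stranded custom Agilent array had been incubated for 1 h at 25 °C with 200 nM protein and 50 µM zinc acetate. The protein was a Ni–NTA-purified transcription factor fused N-terminally to polyhistidine and DsRed, expressed in E. coli BL21-CodonPlus.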
On to “CTTTAAACAGTTTGAGTGAATTTAGGGGTACATATTTCTGCGGAGTCACCTAGTGCAG”, for which the binding signal is 6070 fluorescence intensity (a.u.).

Regarding “TTTTGCTTGATTGGTGGTCTGATGTATTTGATGAGTGCGACGGAGTCACCTAGTGCAG”, the binding signal was 31300 fluorescence intensity (a.u.).

As for “ACACTAACAAATCAATTTTCTCTACCCACCACTCCTGAATCGGAGTCACCTAGTGCAG”, the binding signal is 8890 fluorescence intensity (a.u.).

Regarding “ATAATTATTTGTTTTCAGTCATGTATCTTCATCTTATACACGGAGTCACCTAGTGCAG”, the binding signal was 6340 fluorescence intensity (a.u.).

As for “AATGACATGGCAATCTCACCTTGGAGGTTTGTGCTTTGAACGGAGTCACCTAGTGCAG”, the binding signal is 4460 fluorescence intensity (a.u.).

As to “AAGCAATATAATTGTTTCTCTAATTAGGAGTTATACATGTCGGAGTCACCTAGTGCAG”, the binding signal was 19000 fluorescence intensity (a.u.).

Take “GGGGACATAAATCCTGATGATTTCCTCAACTTTGATCTTGCGGAGTCACCTAGTGCAG”: the binding signal is 3630 fluorescence intensity (a.u.).

For the sequence “TCTAATTAATTTGTCATTAGCAAATGTTTATTGTAGCATCCGGAGTCACCTAGTGCAG”, the binding signal is 58400 fluorescence intensity (a.u.).

Regarding “AATTAATTTGTCATTAGTAAATGTTTACTGTAGCACCACACGGAGTCACCTAGTGCAG”, the binding signal is 42000 fluorescence intensity (a.u.).

Turning to “CCTAATTAATCTGTCATTAGCAAATATTTATTGTAGCATCCGGAGTCACCTAGTGCAG”, the binding signal is 47000 fluorescence intensity (a.u.).

For the sequence “TAAGCCTAATTAATTTGTCATTAGCAAATGTTTACTATAGCGGAGTCACCTAGTGCAG”, the binding signal is 30300 fluorescence intensity (a.u.).

On to “CCTAATTAATCCGTCATTAGCAAATGTTTATTGTAGCACCCGGAGTCACCTAGTGCAG”, for which the binding signal is 41300 fluorescence intensity (a.u.).

With “AGCCTAATTAATTTGTCATTAGCAAATGTTTACTGTAGCACGGAGTCACCTAGTGCAG”, the binding signal is 57000 fluorescence intensity (a.u.).

With “CTTGATTAATCCGTACGTCTATCAACTCAGCCCGAAACGCCGGAGTCACCTAGTGCAG”, the binding signal is 46200 fluorescence intensity (a.u.).

“AAGCTATTAGATTGGCTATAGATGAATTGAAGTTAGTAGTCGGAGTCACCTAGTGCAG”: the binding signal is 26100 fluorescence intensity (a.u.).

In the case of “TTAGATTGGTTATAGATGAATTGGAGCTAGTAGTGGGTTGCGGAGTCACCTAGTGCAG”, the binding signal is 56200 fluorescence intensity (a.u.).

As for “CTTGAGATGATTAGACTCCTAATGTAGCTCATGATTATATCGGAGTCACCTAGTGCAG”, the binding signal is 14400 fluorescence intensity (a.u.).

Consider “GGCTATTAGATTGGTTATAAATGAATTGGAGCCAATAGTGCGGAGTCACCTAGTGCAG”, for which the binding signal was 39100 fluorescence intensity (a.u.).

Regarding “TGAGCTATTAGATTGGTTATAGATGAATTGAAGTTAGTAGCGGAGTCACCTAGTGCAG”, the binding signal was 14100 fluorescence intensity (a.u.).

“AAACCCTTAATTGCTCATGATTTTGCCATTATAATATAGGCGGAGTCACCTAGTGCAG”: the binding signal was 44600 fluorescence intensity (a.u.).

“ACATGATAGACTAATGAGTAGATTGTTGTCCTAATTAGCTCGGAGTCACCTAGTGCAG”: the binding signal was 54100 fluorescence intensity (a.u.).

Take “GAAATTATTGCTGAAATTTTGTCCTTCATAGTGTGCTGTTCGGAGTCACCTAGTGCAG”: the binding signal was 12200 fluorescence intensity (a.u.).

In the case of “ATTAGATTGACTATAGATGAATTGAAGACAGTAGTGGGCTCGGAGTCACCTAGTGCAG”, the binding signal is 49500 fluorescence intensity (a.u.).

With “GATATTAGATTGGCTATAGATGAATTGGAGTTAGTAGTGGCGGAGTCACCTAGTGCAG”, the binding signal is 52700 fluorescence intensity (a.u.).

On to “CATGATTAATTTTAGGCCGGTCATTGCTCGTGTCCTTGTTCGGAGTCACCTAGTGCAG”, for which the binding signal is 65300 fluorescence intensity (a.u.).

As to “ATTGGCTATTAGATTGGCTATAGATGAATTAGAGTTAGTACGGAGTCACCTAGTGCAG”, the binding signal was 15400 fluorescence intensity (a.u.).

Take “ATGTCATTTTAAAGTTTAATTAATTAGATAATTACCTTCTCGGAGTCACCTAGTGCAG”: the binding signal was 17500 fluorescence intensity (a.u.).

Turning to “TCATCTAATTAATTGGCAAGGTGATATGCGTCCCTGAAAACGGAGTCACCTAGTGCAG”, the binding signal was 39500 fluorescence intensity (a.u.).

For the sequence “GACAGTTTGATTTCCTCTTGTGTTTATGCATTATTTTGTGCGGAGTCACCTAGTGCAG”, the binding signal is 3640 fluorescence intensity (a.u.).

As for “TATCAAATTTATCCATTTGTTAATGTTGTAATAATTAAAACGGAGTCACCTAGTGCAG”, the binding signal is 6890 fluorescence intensity (a.u.).

“CTGACTTTGTCATACGTCTATGATTTGCCACTGACTTTATCGGAGTCACCTAGTGCAG”: the binding signal was 4530 fluorescence intensity (a.u.).

Turning to “CATTCTAATTAGCAATGGTCACCACGAATGATTAATGTAGCGGAGTCACCTAGTGCAG”, the binding signal was 28200 fluorescence intensity (a.u.).

On to “ACATCTAATTTGAAATGGATGTAGTATATTCTAATTGCATCGGAGTCACCTAGTGCAG”, for which the binding signal was 17000 fluorescence intensity (a.u.).

Turning to “TGAATATGTCCCAAATTAATTGTCACAATGGAGTACTAATCGGAGTCACCTAGTGCAG”, the binding signal is 3200 fluorescence intensity (a.u.).

Regarding “AATATTAGATTGGCTATAGATGAATTGTAGCTAGTAGTTGCGGAGTCACCTAGTGCAG”, the binding signal is 54100 fluorescence intensity (a.u.).

On to “TATTAGATTGGCTATAGATGAATTGGAGCTAGTAGTTGGCCGGAGTCACCTAGTGCAG”, for which the binding signal is 46700 fluorescence intensity (a.u.).

As for “TAGATTGGCTATAGATGAATTGGAGCTAGTAGTTGGCTATCGGAGTCACCTAGTGCAG”, the binding signal is 25400 fluorescence intensity (a.u.).

Take “CTGCTGCTTGATTATTTGGGTTCAACTGGCAAGAACTATGCGGAGTCACCTAGTGCAG”: the binding signal was 8890 fluorescence intensity (a.u.).

For the sequence “GTGATTGATGCCGCCTGGGTTAGTTCAACTATTGCTGCATCGGAGTCACCTAGTGCAG”, the binding signal was 55400 fluorescence intensity (a.u.).

“TGGGTGATTGATTAGTACTACTGCTGCATCTGCACTGCATCGGAGTCACCTAGTGCAG”: the binding signal was 38400 fluorescence intensity (a.u.).

As for “TCAAAATCAGTTTGAGTAAATTTTATTTTGGTTCAACTTTCGGAGTCACCTAGTGCAG”, the binding signal is 6800 fluorescence intensity (a.u.).

Regarding “ATTTTGATTAAATGGTGATCAGCCAAAGCATTTGCCATCCCGGAGTCACCTAGTGCAG”, the binding signal was 39300 fluorescence intensity (a.u.).

Turning to “GGCGACAAGACAGATAGACAGAAGCCATTCATATCGAACCCGGAGTCACCTAGTGCAG”, the binding signal is 5190 fluorescence intensity (a.u.).

For “TATTCAATCATCCAAGGTTTGCATATCATTGACCGGCGTGCGGAGTCACCTAGTGCAG”, the binding signal is 14400 fluorescence intensity (a.u.).

Consider “CTTTGACAGACAGATATCCATTCATACGTGCACAGGCGACCGGAGTCACCTAGTGCAG”, for which the binding signal is 55300 fluorescence intensity (a.u.).

Consider “CCACCGTGATTTTCGCTCCCATCACCGCGCGAGGACTCCGCGGAGTCACCTAGTGCAG”, for which the binding signal was 3320 fluorescence intensity (a.u.).

For “GCTCCGGCGAGGCGAGGTCGGAGATCCCACCGCCGTGTCGCGGAGTCACCTAGTGCAG”, the binding signal is 65500 fluorescence intensity (a.u.).

Consider “GGTCGCCGGATCGCGGGAGGGAGGGAGGGAGGGAGGGAGGCGGAGTCACCTAGTGCAG”, for which the binding signal is 7230 fluorescence intensity (a.u.).

Take “CAAAACTAAAATGTTATCATATAATTATATATTTAAGACCCGGAGTCACCTAGTGCAG”: the binding signal was 8760 fluorescence intensity (a.u.).

“ATTCATATAATTTGTATCACCTCAATAATAATTGGTATCACGGAGTCACCTAGTGCAG”: the binding signal was 14700 fluorescence intensity (a.u.).

As to “GACAAATTTACAGTAGTTTAACTTTAAGCAAAGTCAAAACCGGAGTCACCTAGTGCAG”, the binding signal is 6260 fluorescence intensity (a.u.).

As for “TATACAATTATTTAAACAAAATTACCACTTTGCTACAACTCGGAGTCACCTAGTGCAG”, the binding signal was 8450 fluorescence intensity (a.u.).

As for “TTTTAATTACTGATCTTCTTACAATTGCTTTTATGCTGTCCGGAGTCACCTAGTGCAG”, the binding signal is 19700 fluorescence intensity (a.u.).

Turning to “TTATGTAATTATTATTTATTTTATTGTGACTTAATTTATCCGGAGTCACCTAGTGCAG”, the binding signal was 15500 fluorescence intensity (a.u.).

For the sequence “TACTGCTGGATTGAATTAATGGATCAAGACTGAATTTATCCGGAGTCACCTAGTGCAG”, the binding signal was 12100 fluorescence intensity (a.u.).

Regarding “CCGCAATTATTGGCCCTTAATTGTGAGGTTAATCCGTGGCCGGAGTCACCTAGTGCAG”, the binding signal is 60900 fluorescence intensity (a.u.).

Turning to “AAGGTTAATTGGATCCATGCCACGCGAATTGTGGCAAATCCGGAGTCACCTAGTGCAG”, the binding signal was 22100 fluorescence intensity (a.u.).

On to “CAATTAATTGCTTATCCGTGGCCTTGATCAATTACTGTGCCGGAGTCACCTAGTGCAG”, for which the binding signal is 56600 fluorescence intensity (a.u.).
